Publication PMC12820563, “FoxP3 forms a head-to-head dimer in vivo and stabilizes its multimerization on adjacent microsatellites”
In all, about 16,000 sequences were measured (“rpm ratio (pull-down/input)”: median about 0.5, highest 2% from about 5.5 on). This is one part of a sample in which the highest values are shown more often than they occur.

Biological target: T1, MBP-FoxP3dN (Mus musculus, UniProt Q99JB6 188-423)
T1 sequence: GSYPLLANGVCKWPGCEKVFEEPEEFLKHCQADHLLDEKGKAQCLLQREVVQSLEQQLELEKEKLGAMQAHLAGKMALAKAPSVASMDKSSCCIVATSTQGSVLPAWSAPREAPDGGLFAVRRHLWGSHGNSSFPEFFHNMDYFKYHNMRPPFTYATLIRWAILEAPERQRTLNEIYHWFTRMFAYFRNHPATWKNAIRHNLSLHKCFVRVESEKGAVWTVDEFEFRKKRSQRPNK
Test: PD-seq (MBP pull-down with sequencing); 20 mM Tris-HCl pH 7.5, 100 mM NaCl, 1.5 mM MgCl2, 0.4 uM protein, 0.1 uM dsDNA library, 30 min, room temperature, amylose pull-down; high values mean tight binding
Conditions: protein: recombinant; tags: His6-MBP; chain copies: 2; dsDNA, one strand shown
Procedure, shortened: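 Binding is the reads-per-million enrichment of pull-down relative to input, pooled across replicates. For this, 0.4 µM His6-MBP-tagged mouse FoxP3 or FoxP1 fragment lacking the N-terminus, made in E. coli, was incubated with 0.1 µM Klenow-filled double-stranded degenerate DNA library for 30 min at room temperature in Tris pH 7.5 buffer with NaCl and MgCl2. Complexes bound to amylose resin were washed three times before proteinase K released the DNA for PCR barcoding and Illumina sequencing.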

Sequence | binding signal
GATGATTGTTCTCCCAGCTGATGAATTGTCTCATTCGAGTAAACAAATTTTCCTAATCTTTCTGTTCAAGCGCCATCTAC | 0.539 RPM ratio (pull-down/input)
GATGATTGTTCTCCCAGCTGATGAATTAGTTGTTTCGAGTAAACAAATTTTCCTAATCTTTCTGTTCAAGCGCCATCTAC | 6.61 RPM ratio (pull-down/input)
GATGATTGTTCTCCCAGCTGATGAATTGATGCCATCGAGTAAACAAATTTTCCTAATCTTTCTGTTCAAGCGCCATCTAC | 3.67 RPM ratio (pull-down/input)
GATGATTGTTCTCCCAGCTGATGAATTCAGTATATCGAGTAAACAAATTTTCCTAATCTTTCTGTTCAAGCGCCATCTAC | 2.12 RPM ratio (pull-down/input)
GATGATTGTTCTCCCAGCTGATGAATTTAAGTGCTCGAGTAAACAAATTTTCCTAATCTTTCTGTTCAAGCGCCATCTAC | 0.628 RPM ratio (pull-down/input)
GATGATTGTTCTCCCAGCTGATGAATTAGCTCGCTCGAGTAAACAAATTTTCCTAATCTTTCTGTTCAAGCGCCATCTAC | 0.272 RPM ratio (pull-down/input)
GATGATTGTTCTCCCAGCTGATGAATTTCACGAATCGAGTAAACAAATTTTCCTAATCTTTCTGTTCAAGCGCCATCTAC | 0.212 RPM ratio (pull-down/input)
GATGATTGTTCTCCCAGCTGATGAATTGTGTGCATCGAGTAAACAAATTTTCCTAATCTTTCTGTTCAAGCGCCATCTAC | 2.8 RPM ratio (pull-down/input)
GATGATTGTTCTCCCAGCTGATGAATTTTTGACCTCGAGTAAACAAATTTTCCTAATCTTTCTGTTCAAGCGCCATCTAC | 0.237 RPM ratio (pull-down/input)
GATGATTGTTCTCCCAGCTGATGAATTTATCTCCTCGAGTAAACAAATTTTCCTAATCTTTCTGTTCAAGCGCCATCTAC | 0.631 RPM ratio (pull-down/input)
GATGATTGTTCTCCCAGCTGATGAATTTGTCTATTCGAGTAAACAAATTTTCCTAATCTTTCTGTTCAAGCGCCATCTAC | 5.7 RPM ratio (pull-down/input)
GATGATTGTTCTCCCAGCTGATGAATTCTGCATCTCGAGTAAACAAATTTTCCTAATCTTTCTGTTCAAGCGCCATCTAC | 6.75 RPM ratio (pull-down/input)
GATGATTGTTCTCCCAGCTGATGAATTGTATATATCGAGTAAACAAATTTTCCTAATCTTTCTGTTCAAGCGCCATCTAC | 3.21 RPM ratio (pull-down/input)
GATGATTGTTCTCCCAGCTGATGAATTGGGTTAGTCGAGTAAACAAATTTTCCTAATCTTTCTGTTCAAGCGCCATCTAC | 0.756 RPM ratio (pull-down/input)
GATGATTGTTCTCCCAGCTGATGAATTGAGACTATCGAGTAAACAAATTTTCCTAATCTTTCTGTTCAAGCGCCATCTAC | 0.692 RPM ratio (pull-down/input)
GATGATTGTTCTCCCAGCTGATGAATTGGTTGGTTCGAGTAAACAAATTTTCCTAATCTTTCTGTTCAAGCGCCATCTAC | 3.77 RPM ratio (pull-down/input)
GATGATTGTTCTCCCAGCTGATGAATTCCCCGCATCGAGTAAACAAATTTTCCTAATCTTTCTGTTCAAGCGCCATCTAC | 0.735 RPM ratio (pull-down/input)

Sequence | binding signal
GATGATTGTTCTCCCAGCTGATGAATTAGACAAATCGAGTAAACAAATTTTCCTAATCTTTCTGTTCAAGCGCCATCTAC | 0.417 RPM ratio (pull-down/input)
GATGATTGTTCTCCCAGCTGATGAATTCGCCATGTCGAGTAAACAAATTTTCCTAATCTTTCTGTTCAAGCGCCATCTAC | 0.854 RPM ratio (pull-down/input)
GATGATTGTTCTCCCAGCTGATGAATTGGCATCCTCGAGTAAACAAATTTTCCTAATCTTTCTGTTCAAGCGCCATCTAC | 4.28 RPM ratio (pull-down/input)
GATGATTGTTCTCCCAGCTGATGAATTCAGACATTCGAGTAAACAAATTTTCCTAATCTTTCTGTTCAAGCGCCATCTAC | 0.869 RPM ratio (pull-down/input)
GATGATTGTTCTCCCAGCTGATGAATTTAGTTGTTCGAGTAAACAAATTTTCCTAATCTTTCTGTTCAAGCGCCATCTAC | 5.93 RPM ratio (pull-down/input)
GATGATTGTTCTCCCAGCTGATGAATTGTTGAATTCGAGTAAACAAATTTTCCTAATCTTTCTGTTCAAGCGCCATCTAC | 1 RPM ratio (pull-down/input)
GATGATTGTTCTCCCAGCTGATGAATTCGGGCATTCGAGTAAACAAATTTTCCTAATCTTTCTGTTCAAGCGCCATCTAC | 4.9 RPM ratio (pull-down/input)
GATGATTGTTCTCCCAGCTGATGAATTTTTTTTCTCGAGTAAACAAATTTTCCTAATCTTTCTGTTCAAGCGCCATCTAC | 0.267 RPM ratio (pull-down/input)
GATGATTGTTCTCCCAGCTGATGAATTTTGCGCATCGAGTAAACAAATTTTCCTAATCTTTCTGTTCAAGCGCCATCTAC | 1.98 RPM ratio (pull-down/input)
GATGATTGTTCTCCCAGCTGATGAATTAGGAGGGTCGAGTAAACAAATTTTCCTAATCTTTCTGTTCAAGCGCCATCTAC | 0.318 RPM ratio (pull-down/input)
GATGATTGTTCTCCCAGCTGATGAATTGTTGTGTTCGAGTAAACAAATTTTCCTAATCTTTCTGTTCAAGCGCCATCTAC | 6.09 RPM ratio (pull-down/input)
GATGATTGTTCTCCCAGCTGATGAATTGTCTTCTTCGAGTAAACAAATTTTCCTAATCTTTCTGTTCAAGCGCCATCTAC | 0.478 RPM ratio (pull-down/input)
GATGATTGTTCTCCCAGCTGATGAATTACGCTGTTCGAGTAAACAAATTTTCCTAATCTTTCTGTTCAAGCGCCATCTAC | 1.09 RPM ratio (pull-down/input)
GATGATTGTTCTCCCAGCTGATGAATTTGTTATTTCGAGTAAACAAATTTTCCTAATCTTTCTGTTCAAGCGCCATCTAC | 7.62 RPM ratio (pull-down/input)
GATGATTGTTCTCCCAGCTGATGAATTCTGCCACTCGAGTAAACAAATTTTCCTAATCTTTCTGTTCAAGCGCCATCTAC | 6.04 RPM ratio (pull-down/input)
GATGATTGTTCTCCCAGCTGATGAATTATCGGTCTCGAGTAAACAAATTTTCCTAATCTTTCTGTTCAAGCGCCATCTAC | 0.382 RPM ratio (pull-down/input)
